# GALR2 agonist = GALR2 receptor agonists, primary screen, cell-based; activation, % (test concentration not listed); hit rate 0.48% among 140,000; Galanin receptor type 2 (Homo sapiens), O43603; GALR2-expressing cells, agonist activation read-out; in the data active = activation above about 5%, passing the limit was not always enough;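 note: 0% = vehicle buffer wells and 100% = reference agonist at full effect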
# Target sequence (O43603 whole entry, looked up): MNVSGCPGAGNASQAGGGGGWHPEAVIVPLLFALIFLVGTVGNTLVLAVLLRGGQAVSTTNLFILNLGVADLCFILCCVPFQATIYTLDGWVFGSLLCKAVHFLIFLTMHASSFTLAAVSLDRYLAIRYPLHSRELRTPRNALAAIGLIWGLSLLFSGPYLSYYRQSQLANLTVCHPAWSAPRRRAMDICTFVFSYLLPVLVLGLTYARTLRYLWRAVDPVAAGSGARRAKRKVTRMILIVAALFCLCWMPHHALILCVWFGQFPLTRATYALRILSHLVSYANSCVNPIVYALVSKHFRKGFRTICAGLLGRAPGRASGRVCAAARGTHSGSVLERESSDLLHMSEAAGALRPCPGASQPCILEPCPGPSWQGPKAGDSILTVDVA
# LYP act = LYP phosphatase activators, primary screen, biochemical, DiFMUP fluorescence, 2 µM; Tyrosine-protein phosphatase non-receptor type 22 (Homo sapiens), Q9Y2R2; recombinant LYP; 0 = plate median, 100 = signal doubled; activation, % at 2 µM; hit rate 0.11% among 96,000;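 active = activation at 2 µM above a set limit, the mean plus 5 SD, cut at about 37% in these data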
# S1P2 blocker = human S1P2 receptor antagonists, primary screen, cell-based. Sphingosine 1-phosphate receptor 2 (Homo sapiens), O95136. cell-based S1P2 antagonist assay, inhibition at 5 uM. inhibition, % at 5 µM. hit rate 0.21% among 97,000; in the data active = inhibition above about 45%;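 note: CRE beta-lactamase reporter cells expressing human S1P2 stimulated with S1P; 0% = agonist at EC80 alone and 100% = agonist plus reference antagonist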
# GALR2 antag = GALR2 antagonists in receptor-expressing cells, primary screen; antagonist mode; inhibition, % at 4 µM; hit rate 0.39% among 140,000; in the data active = inhibition above about 27%;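 note: cells stimulated with galanin 1-16 at roughly its EC80; 0% = agonist challenge control and 100% = basal control without agonist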
# S1P2 agonist = S1P2 receptor agonists, primary screen, cell-based | hit rate 0.46% among 97,000 | S1P2-expressing cell line, agonist reporter read-out | activation, % at 4.5 µM | Sphingosine 1-phosphate receptor 2 (Homo sapiens), O95136 | AID 729, 2007; in the data active = activation above about 16%;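 note: 0% = vehicle low control and 100% = maximal reference agonist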
# LYP inh 2 = PTPN22 phosphatase inhibitors, primary screen, biochemical, DiFMUP fluorescence, 2 µM; AID 640, 2007; Tyrosine-protein phosphatase non-receptor type 22 (Homo sapiens), Q9Y2R2; hit rate 0.21% among 96,000; recombinant LYP catalytic domain; inhibition, % at 2 µM;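 active = inhibition at 2 µM at or above a set limit, the screen mean plus 3 SD, cut at about 24% in these data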;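 note: 0% = DMSO with enzyme and 100% = enzyme fully blocked by orthovanadate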
# LYP act confirm = retest of PTPN22 activators, confirmation, biochemical, DiFMUP fluorescence, single concentration | shares compounds with LYP act | Recombinant LYP, activation; zero set by plate's median compound well | activation, % at 2 µM | 100 tested, under 10 active; call rule not given here
# Numbers without * were called inactive; nt = no result given. Compounds with a hit are over-represented: about 1.4% of the library has one in this group of screens.
SMILES,GALR2 agonist,LYP act,S1P2 blocker,GALR2 antag,S1P2 agonist,LYP inh 2,LYP act confirm
COCCCNC(=O)c1c(N)n(-c2ccc(S(N)(=O)=O)cc2)c2nc3ccccc3nc12,3,-6,-20,4,10,11,nt
Cc1cc2c(c(=O)n1Cc1cccnc1)C(c1ccccc1)C(C#N)=C(N)O2 (configuration not stated),-2,-4,13,-7,-2,0,nt
CN(C)S(=O)(=O)N(CC(=O)Nc1ccccc1F)c1ccccc1,-2,39*,6,9,-2,-38,-4
CCOC(=O)c1cnn(-c2nc(-c3ccc(F)cc3)cs2)c1C(F)(F)F,0,40*,6,-16,-2,-34,-3
O=C(Nc1ccccc1)N(Cc1ccccc1)CC(O)C(F)(F)F (configuration not stated),-3,50*,-15,7,-6,-45,9
O=C(COC(=O)c1cccc(C(=O)OCC(=O)c2ccc(Br)cc2)n1)c1ccc(Br)cc1,-1,41*,-1,11,0,-47,-10
Cc1ccc(CNS(=O)(=O)/C=C/c2ccc3c(c2)OCO3)cc1,-3,nt,10,1,-2,nt,nt
CC(NS(=O)(=O)c1ccc(Br)cc1)C(c1cccs1)N1CCOCC1 (configuration not stated),0,nt,nt,4,nt,nt,nt
CSc1nc(-c2ccccc2)nn1C(=O)c1ccccc1,-4,52*,2,-2,-7,-48,-2
Cc1cc(OC(C)C(=O)N/N=C/CC(C)c2ccccc2)ccc1Cl (configuration not stated),-3,-11,4,3,-7,11,nt
CCOC(=O)COn1c(=O)c[n+]([O-])c2ccccc21,-2,-6,-4,-19,0,5,nt
Cc1ccc(S(=O)(=O)Oc2ccc(C3C4=C(CCCC4=O)N(CCC(=O)O)C4=C3C(=O)CCC4)cc2Cl)cc1,6.6*,nt,nt,9,nt,nt,nt
O=C(NC1=NCCS1)C1CC2CCC1C2 (configuration not stated),-2,-7,14,9,18*,4,nt
O=C(O)CCCCCNc1nc(=S)[nH]c2ccccc12,-2,-24,9,3,-12,27*,nt
CN(CC(=O)Nc1ccc(N2CCOCC2)cc1)CC(=O)Nc1ccc(Cl)cc1[N+](=O)[O-],-1,nt,nt,-1,nt,nt,nt
O=C(N/N=C/C=C/c1ccccc1)c1cc2c(ccc3ccccc32)o1,-3,-31,7,3,-6,32*,nt
CCOC(=O)c1c(C)nc2sc(C(=O)Nc3ccc(OC)cc3)c(N)c2c1-c1ccc(OC)cc1,-3,-2,-7,-1,-2,3,nt
CCOC(=O)c1cccc(C(=O)OCC)n1,-2,-6,5,0,-1,7,nt
COc1ccc(-n2cnc3cc(NCc4ccccn4)ccc32)cc1,-4,42*,-4,6,-9,-38,-4
O=C(Nc1ccc2c(c1)OCCO2)C1CCCN(S(=O)(=O)c2cccc3nsnc23)C1 (configuration not stated),-2,42*,-14,-4,-5,-47,-5
CCCN(CCC)S(=O)(=O)c1ccc(C(=O)Nc2nc(-c3ccccc3)c(C(=O)OCC)s2)cc1,-1,nt,nt,-10,nt,nt,nt
COc1ccc(NC(C)=O)cc1NC(=O)CCn1c(=O)sc2ccccc21,-3,40*,-16,11,-6,-39,3
CN(C)CCNc1ncnc2c1sc1nc(N3CCOCC3)c3c(c12)CC(C)(C)SC3,0,49*,-25,-23,1,-54,7
c1ccc(OCCSc2nnnn2-c2ccccc2)cc1,-1,5,14,11,62*,-6,nt
COC(=O)c1ccc(C)c(NS(=O)(=O)c2ccc3c(c2)OCCO3)c1,0,42*,5,8,-2,-38,-1
SMILES,GALR2 agonist,LYP act,S1P2 blocker,GALR2 antag,S1P2 agonist,LYP inh 2,LYP act confirm
CCOC(=O)C1=C(C)N(CCCCCC(=O)O)C(=O)NC1c1ccccc1OC(=O)c1cccs1 (configuration not stated),-2,nt,nt,-1,nt,nt,nt
CCn1c(COc2ccc(C)cc2)nnc1SCC(=O)NNC(=O)c1ccc(OC)cc1,-1,nt,nt,-21,nt,nt,nt
CCOC(=O)c1c(C)[nH]c(C=C2C(=O)CCCC2=O)c1O,-1,nt,nt,-4,nt,nt,nt
O=S(=O)(/N=C(/Nc1ccccn1)c1ccc(Cl)cc1)c1ccc(Cl)cc1,-2,nt,nt,-3,nt,nt,nt
COc1cc(CN(C(=S)NCC(=O)NC2CCCC2)C2CCCC2)cc(OC)c1OC,0,nt,nt,13,nt,nt,nt
CC1=C(C)CC(C(=O)NNC(=O)c2ccccc2)C(C(=O)O)C1 (configuration not stated),-2,4,8,10,-6,1,nt
COc1ccc(C(=O)CSc2nnc(CN3CCCCC3)n2-c2ccc(F)cc2)cc1,-1,nt,nt,-1,nt,nt,nt
COC(=O)c1ccc2c(=O)sc(N3CCC(C(N)=O)CC3)nc2c1,-4,39*,-13,7,-4,-40,0
CCOC(=O)c1ccc(NC(=O)CN2C(=O)CCC2=O)cc1,-3,5,-14,-1,1,-7,nt
O=C(COc1ccc(Br)cc1CO)Nc1ccccc1F,0,38*,-3,6,-4,-45,-2
O=C(NCc1ccco1)Nc1cccs1,0,37*,3,5,-2,-42,5
CCN1CCN(c2nc3c(c(=O)[nH]c(=O)n3C)n2CCSc2nc3ccccc3s2)CC1,0,4,8,5,-2,-4,nt
O=C(CCCC(=O)N(CC(=O)NC1CCCC1)Cc1ccc(F)cc1)Nc1ccccn1,-1,38*,8,4,-2,-41,-4
CCOc1ccc(-c2csc(N)c2C(=O)OC)cc1,0,-29,-10,-5,0,30*,nt
CC1CC(NS(=O)(=O)c2cccs2)CC(C)(C)C1 (configuration not stated),-1,10,1,-2,-3,-8,nt
CCn1c(-c2ccc3ncccc3c2)n[nH]c1=S,-1,42*,-16,6,-3,-39,3
CCOC(=O)CCc1c(C)nc2cc(-c3ccc(Cl)cc3)[nH]n2c1=O,-2,nt,nt,8,nt,nt,nt
CCOc1ccc(S(=O)(=O)N(CC(=O)O)c2ccc(C)cc2)cc1,-2,38*,2,5,1,-42,-12

# Bioassay records from PubChem BioAssay.
